Laboratory results published in the supplement of paper PMC13380429.

Tested on: Vero E6 infected with SARS-CoV-2
Experiment: inhibition of SARS-CoV-2 cytopathic effect; higher = more antiviral protection, active = above 15
Details: 48 h

Measured: inhibition of SARS-CoV-2 cytopathic effect

Cc1ccc(-c2ncc(Cl)cc2-c2ccc(S(C)(=O)=O)cc2)cn1 [etoricoxib]
inactive: 1 nM 2.49% | 8.33 nM 0.25% | 100 nM -0.65% | 833.33 nM -1.22% | 10000 nM -1.11%

C/C=C/C=C/C(=O)O [sorbic-acid]
inactive: 1 nM 1.14% | 8.33 nM 2.26% | 100 nM -1.43% | 833.33 nM 2.41% | 10000 nM 2.55%

C#C[C@]1(OC(C)=O)CC[C@H]2[C@@H]3CCC4=CC(=O)CC[C@@H]4[C@H]3CC[C@@]21C [norethindrone-acetate]
inactive: 1 nM 0.09% | 8.33 nM 0.03% | 100 nM -1.33% | 833.33 nM 0.02% | 10000 nM 1.02%

COc1ccc(C(=O)/C(Cc2cc(OC)c(OC)c(OC)c2)=C(\C(=O)O)c2ccc3c(c2)OCO3)cc1
inactive: 1 nM -2.66% | 8.33 nM -0.48% | 100 nM -0.33% | 833.33 nM 1.73%
active: 10000 nM 17.8%

COCCNC(=O)COc1ccc(OCCNC[C@H](O)COc2ccccc2)cc1
inactive: 1 nM 0.49% | 8.33 nM 1.84% | 100 nM -1.53% | 833.33 nM -1.02% | 10000 nM -6.62%

Cc1cc(Nc2ncc(Cl)c(Nc3ccccc3S(=O)(=O)C(C)C)n2)c(OC(C)C)cc1C1CCNCC1 [ceritinib]
inactive: 1 nM -0.41% | 8.33 nM 1.21% | 100 nM 2.17% | 833.33 nM -2.36%
active: 10000 nM 58.8%

CCCCCCCCCCCCCCCC(=O)OC(CC(=O)[O-])C[N+](C)(C)C (stereo not given) [palmitoylcarnitine]
inactive: 1 nM 0.08% | 8.33 nM 0.65% | 100 nM 0.35% | 833.33 nM -1.19% | 10000 nM -9.18%
